Here are results for eleven sequences from PMC5700166.

What all share (assay): protein-binding microarray (PBM); PBM: ~300 nM protein, 6 mM HEPES pH 7.8, 80 mM KCl, 0.5 mM EDTA, 0.5 mM EGTA, 6% glycerol, 35 ng/ul poly-dIdC, 1% milk, 1 h, room temperature; Ap Aiptasia and Nv Nematostella (sea anemones) / Co Capsaspora / Aq Amphimedon (sponge) / Dm Drosophila / Hu human; RHD is the Rel homology domain; high values mean tight binding
Conditions in all cases: dsDNA, one strand shown

In one experiment the target is T1, GST-Ap-NF-kB RHD (Exaiptasia pallida (Aiptasia), UniProt A0A913YAJ5 2-422).
T1 sequence: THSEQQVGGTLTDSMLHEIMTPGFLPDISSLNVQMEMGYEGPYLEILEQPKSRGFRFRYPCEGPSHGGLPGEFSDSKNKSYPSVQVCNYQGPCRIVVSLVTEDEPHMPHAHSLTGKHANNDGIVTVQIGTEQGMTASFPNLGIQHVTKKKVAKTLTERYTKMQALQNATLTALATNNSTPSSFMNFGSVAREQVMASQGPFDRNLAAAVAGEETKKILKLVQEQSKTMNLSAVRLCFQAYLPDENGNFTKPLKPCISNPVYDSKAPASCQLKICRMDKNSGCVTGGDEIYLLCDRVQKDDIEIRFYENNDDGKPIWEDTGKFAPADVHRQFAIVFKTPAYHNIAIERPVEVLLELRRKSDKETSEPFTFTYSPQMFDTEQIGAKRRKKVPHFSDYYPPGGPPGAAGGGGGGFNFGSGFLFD

Experiment [1] addresses T2, GST-Nv-NF-kB (Cys allele) (Nematostella vectensis, UniProt E5G601 2-411).
T2 sequence: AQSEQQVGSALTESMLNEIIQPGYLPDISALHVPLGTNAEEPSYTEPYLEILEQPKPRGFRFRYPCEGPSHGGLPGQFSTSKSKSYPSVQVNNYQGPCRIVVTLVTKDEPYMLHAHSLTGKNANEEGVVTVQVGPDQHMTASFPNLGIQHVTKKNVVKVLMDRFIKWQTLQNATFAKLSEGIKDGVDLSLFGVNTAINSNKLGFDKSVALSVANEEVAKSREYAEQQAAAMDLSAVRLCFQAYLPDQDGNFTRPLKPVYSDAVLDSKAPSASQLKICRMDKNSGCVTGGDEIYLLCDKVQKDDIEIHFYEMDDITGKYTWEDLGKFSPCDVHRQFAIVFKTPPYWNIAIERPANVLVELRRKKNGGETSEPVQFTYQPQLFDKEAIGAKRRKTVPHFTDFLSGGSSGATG

Experiment [2] deals with T3, GST-Nv-NF-kB (Ser allele) (Nematostella vectensis, UniProt A7UNT2 2-411).
T3 sequence: T2 sequence with Q21R, C66S, S207N, E215Q, V217A, E225K, A268E, D399E

The target of another experiment is T4, GST-Co-NF-kB (Capsaspora owczarzaki, UniProt F1ARL5 200-546).
T4 sequence: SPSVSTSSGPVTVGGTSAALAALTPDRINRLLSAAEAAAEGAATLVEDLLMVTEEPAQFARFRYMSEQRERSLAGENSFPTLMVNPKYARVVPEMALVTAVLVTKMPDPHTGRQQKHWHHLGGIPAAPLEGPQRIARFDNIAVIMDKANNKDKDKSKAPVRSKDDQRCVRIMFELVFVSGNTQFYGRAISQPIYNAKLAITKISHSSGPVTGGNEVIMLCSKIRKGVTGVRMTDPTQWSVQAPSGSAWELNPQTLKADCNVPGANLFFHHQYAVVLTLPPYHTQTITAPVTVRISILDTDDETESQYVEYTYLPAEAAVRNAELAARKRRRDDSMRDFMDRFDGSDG

In the next experiment the target is T5, GST-Dm-Relish (Drosophila melanogaster, UniProt Q94527 99-473).
T5 sequence: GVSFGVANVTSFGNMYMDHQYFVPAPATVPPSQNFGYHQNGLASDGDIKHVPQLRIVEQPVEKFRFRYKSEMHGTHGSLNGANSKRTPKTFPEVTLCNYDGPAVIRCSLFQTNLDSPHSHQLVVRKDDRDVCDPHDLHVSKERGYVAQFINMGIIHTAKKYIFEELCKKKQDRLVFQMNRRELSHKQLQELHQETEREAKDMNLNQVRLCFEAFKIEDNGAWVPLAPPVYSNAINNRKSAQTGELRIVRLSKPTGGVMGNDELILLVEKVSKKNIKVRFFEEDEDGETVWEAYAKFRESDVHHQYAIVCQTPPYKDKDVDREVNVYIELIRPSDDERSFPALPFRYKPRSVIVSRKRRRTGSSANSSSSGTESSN

Another experiment deals with T6, GST-Aq-NF-kB (Amphimedon queenslandica, UniProt A9Y5G7 2-389).
T6 sequence: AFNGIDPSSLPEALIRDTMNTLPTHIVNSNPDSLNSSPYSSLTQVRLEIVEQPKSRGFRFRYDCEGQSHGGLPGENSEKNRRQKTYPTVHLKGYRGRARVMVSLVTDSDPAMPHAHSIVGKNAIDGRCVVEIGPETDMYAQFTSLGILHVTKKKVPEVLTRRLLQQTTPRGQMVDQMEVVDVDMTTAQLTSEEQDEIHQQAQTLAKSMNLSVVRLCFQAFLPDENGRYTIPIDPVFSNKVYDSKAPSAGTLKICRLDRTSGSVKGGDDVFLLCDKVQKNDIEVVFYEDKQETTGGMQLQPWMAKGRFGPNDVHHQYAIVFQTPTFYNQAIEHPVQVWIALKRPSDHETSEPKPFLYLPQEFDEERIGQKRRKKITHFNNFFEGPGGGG

Changes are numbered by the printed parent chain.

For “CCGATTAACATCACGTATTCCCCTGATGTTAATCGGGTCTTGATTCGCTTGACGCTGCTG”, the binding signal with GST-Ap-NF-kB RHD worked out at 7.14 z-score; in experiment [1], 7.75 z-score; in experiment [2] it was 7.86 z-score; with GST-Co-NF-kB, 6.56 z-score; in the experiment with GST-Dm-Relish, 4.86 z-score; in the experiment with GST-Aq-NF-kB it was 5.55 z-score.

For “CCGATTAACATCACAATTTTCCCTGATGTTAATCGGGTCTTGATTCGCTTGACGCTGCTG”, the binding signal was 4.54 z-score in the experiment with GST-Ap-NF-kB RHD; 6.45 z-score in experiment [1]; 7.95 z-score in experiment [2]; 5.61 z-score in the experiment with GST-Co-NF-kB; 2.17 z-score in the experiment with GST-Dm-Relish; 5.58 z-score with GST-Aq-NF-kB.

As to “CCGATTAACATCAGCCCCCCCCCTGATGTTAATCGGGTCTTGATTCGCTTGACGCTGCTG”, the binding signal with GST-Ap-NF-kB RHD is 4.45 z-score; in experiment [1], 5.13 z-score; in experiment [2], 3.95 z-score; with GST-Co-NF-kB, 5.44 z-score; in the experiment with GST-Dm-Relish, 4.51 z-score; in the experiment with GST-Aq-NF-kB it was 5.11 z-score.

Consider “CCGATTAACATCAGGGGAACATATGATGTTAATCGGGTCTTGATTCGCTTGACGCTGCTG”, for which the binding signal turned out to be 5.1 z-score in the experiment with GST-Ap-NF-kB RHD; 5.89 z-score in experiment [1]; 6.74 z-score in experiment [2]; 7.58 z-score with GST-Co-NF-kB; 4.08 z-score with GST-Dm-Relish; 5.59 z-score with GST-Aq-NF-kB.

In the case of “CCGATTAACATCAGGGAAGACGTTGATGTTAATCGGGTCTTGATTCGCTTGACGCTGCTG”, the binding signal was 1.82 z-score with GST-Ap-NF-kB RHD; 1.64 z-score in experiment [1]; 1.93 z-score in experiment [2]; 1.67 z-score with GST-Co-NF-kB; 1.11 z-score with GST-Aq-NF-kB.

“CCGATTAACATCAACCTCCCCCCTGATGTTAATCGGGTCTTGATTCGCTTGACGCTGCTG”: the binding signal in the experiment with GST-Ap-NF-kB RHD was 5.79 z-score; in experiment [1], 3.9 z-score; in experiment [2], 3.61 z-score; with GST-Co-NF-kB it was 6.38 z-score; with GST-Dm-Relish, 4.38 z-score; with GST-Aq-NF-kB, 4.25 z-score.

With “CCGATTAACATCAAGGGGGGGCATGATGTTAATCGGGTCTTGATTCGCTTGACGCTGCTG”, the binding signal is 4.34 z-score with GST-Ap-NF-kB RHD; 4.38 z-score in experiment [1]; 2.83 z-score in experiment [2]; 4.6 z-score with GST-Co-NF-kB; 3.45 z-score with GST-Dm-Relish; 4.09 z-score in the experiment with GST-Aq-NF-kB.

For “CCGATTAACATCAGACGTGGGAATGATGTTAATCGGGTCTTGATTCGCTTGACGCTGCTG”, the binding signal was 1.19 z-score in the experiment with GST-Ap-NF-kB RHD; 1.45 z-score in experiment [1]; 1.48 z-score in experiment [2]; 2.5 z-score with GST-Co-NF-kB; 2.21 z-score with GST-Aq-NF-kB.

Turning to “CCGATTAACATCAACCCCCCCCATGATGTTAATCGGGTCTTGATTCGCTTGACGCTGCTG”, the binding signal with GST-Ap-NF-kB RHD was 5.53 z-score; in experiment [1], 4.32 z-score; in experiment [2], 3.55 z-score; with GST-Co-NF-kB, 4.94 z-score; with GST-Dm-Relish, 5.75 z-score; in the experiment with GST-Aq-NF-kB, 4.01 z-score.

On to “CCGATTAACATCAGCATGGGAAATGATGTTAATCGGGTCTTGATTCGCTTGACGCTGCTG”, for which the binding signal was determined as 1.97 z-score with GST-Ap-NF-kB RHD; 2.72 z-score in experiment [1]; 2.33 z-score in experiment [2]; 1.93 z-score in the experiment with GST-Co-NF-kB; 1.67 z-score with GST-Aq-NF-kB.

As to “CCGATTAACATCAGGATTTTCCCTGATGTTAATCGGGTCTTGATTCGCTTGACGCTGCTG”, the binding signal came to 5.75 z-score with GST-Ap-NF-kB RHD; 8.01 z-score in experiment [1]; 7.34 z-score in experiment [2]; 3.97 z-score with GST-Co-NF-kB; 4.83 z-score with GST-Dm-Relish; 8.92 z-score with GST-Aq-NF-kB.
